Measurements reported in PubChem BioAssay (EPA / NIEHS).
Calls of active or inactive are those of the source. How the source made its calls: active means hit-call score of the fitted dose curve at least 0.9, where 1 is the maximum; inactive means score below 0.9.

Assay: CEETOX_H295R_CORTIC: CeeTox H295R High-throughput Steroidogenesis Assay for Corticosterone (CORTIC) (AID 2283437);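 further: corticosterone secreted into medium quantified by mass spectrometry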;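 on AC50: human H295R adrenal cells prestimulated with forskolin before chemical exposure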
Details: actives raise or lower the signal
Method in brief: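 Steps: seed H295R, adhere overnight; 10 uM forskolin 48 h; replace with chemical (0.1% DMSO) 48 h; extract medium with MTBE; quantify corticosterone by HPLC-MS/MS; score bidirectionally vs DMSO.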

| SMILES | outcome | AC50 |
| --- | --- | --- |
| O=C(O)Cn1c(=O)n(Cc2ccc(Br)cc2F)c(=O)c2ccc(Cl)cc21 | inactive | – |
| O=c1c(-c2ccc(O)cc2)coc2cc(O)cc(O)c12 | inactive | – |
| Cc1c2ccccc2c(C)c2c1ccc1ccccc12 | inactive | – |
| Cc1cc2c(cc1C(F)(F)F)N(C(=O)Nc1ccc(Oc3cccnc3C)nc1)CC2 | inactive | – |
| CC(C)(C)c1cc(/C=C2\SC(N)=NC2=O)cc(C(C)(C)C)c1O | – | 0.754 µM (active) |
| NC(=O)c1nc(-c2cccc(-c3cc(F)ccc3OCC(F)(F)C(F)(F)F)c2)n[nH]1 | inactive | – |
| CCCCCCCCCCCC[N+](C)(C)C | inactive | – |
| Cc1ccc2oc(CN(Cc3ccccc3)C(=O)Nc3c(F)cc(F)cc3F)c(-c3ccc(Cl)cc3)c2c1 | inactive | – |
| O=C(Nc1ccc(Cl)cc1)Nc1ccc(Cl)c(Cl)c1 | inactive | – |
| CC(=O)N1CCN(c2ccc(OC[C@H]3CO[C@](Cn4ccnc4)(c4ccc(Cl)cc4Cl)O3)cc2)CC1 | – | 1.77 µM (active) |
| CCCCOC(=O)c1ccc(O)cc1 | inactive | – |
| OC12N=C(c3ccccc3)SC1Cc1cc(Cl)ccc12 (stereo not drawn) | – | 17.7 µM (active) |
| C[C@]12CC[C@@H]3c4ccc(O)cc4CC[C@H]3[C@@H]1CC[C@H]2O | – | 2.13 µM (active) |
| COc1cccc([C@H](O)C2CCN(CCc3ccc(F)cc3)CC2)c1OC | – | 1.22 µM (active) |
| CN1C(=O)N(c2ccccc2Br)Cc2cnc(Nc3ccc4c(c3)OCC(CO)O4)nc21 (stereo not drawn) | inactive | – |
| Oc1ccc2ccccc2c1 | inactive | – |
| CCCCCCCC[Si](OCC)(OCC)OCC | inactive | – |
| Clc1cc(Cl)c2c(c1)N=C1CCCCCN1C2 | inactive | – |
